Active and inactive are the calls of the source.

The values below come from PubChem BioAssay.

Test [1] relates to PRMT1 (protein arginine N-methyltransferase 1). The test can be described thus: PRMT1 binders on small-molecule microarrays, primary screen, biochemical, small-molecule microarray, 635 nm fluorescence (AID 1088).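 Note: binding of Prmt1 protein to compounds spotted on small-molecule microarray slides.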 To be noted: small-molecule microarray binding, higher = more signal.
Test [2] is described as follows: yeast growth modulation, basal conditions, primary screen, YJM789 clinical isolate, OD600, 24 h (AID 1089).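 Note: growth of clinical yeast isolate S. cerevisiae YJM 789 seeded 1000 cells per well; test concentration not given here.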 To be noted: S. cerevisiae YJM789 growth, higher = more signal, called active from +8 up or from −8 down.
Test [3] in a line: fission yeast growth modulation, primary screen, strain 972, OD600, 24 h, no modulator (AID 1090).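 Note: basal condition with compound alone and no growth modifier present; test concentration not given here.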 The conditions noted are these: S. pombe 972 growth, higher = more signal, called active from +8 up or from −8 down.
Test [4] can be described thus: S. cerevisiae growth modulation with rapamycin, primary screen, strain BY4716, OD600, 96 h (AID 1091). Note: test concentration not given here. To be noted: higher = more signal, called active from +8 up or from −8 down.
The target in test [5] is Torsin-1A-interacting protein 2 (Homo sapiens) (UniProt Q8NFQ8). Put plainly: LULL1 binders on small-molecule microarray, primary screen, cell lysate, human LULL1 lysate, 635/667 nm fluorescence (AID 1092).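 Note: probe is lysate of COS7 cells overexpressing human LULL1; score merges per-feature 667 nm fluorescence with signal-to-noise.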 To be noted: hLULL1 lysate binding, 635 nm fluorescence, higher = more signal.
Test [6] is described as follows: E. coli growth modulation, two-sided OD650, primary screen, E. coli filamentation project, strain DRC41, 24 h (AID 1093).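 Note: MC1000 strain lacking acrAB efflux and sulA so SOS filamentation is blocked; test concentration not given here.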 To be noted: OD650, 24 h, higher = more signal, called active from +8 up or from −8 down.
A short description of test [7]: small-molecule microarray binders of probe aLefty2, primary screen, biochemical, biotinylated probe, 635/667 nm fluorescence (AID 1094).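 Note: score merges spot fluorescence near 667 nm with spot signal-to-noise ratio.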 To be noted: higher = more signal.
Test [8] has as its system Noggin (protein binding on small-molecule microarray). The test can be described thus: Noggin binders on small-molecule microarray, primary screen, biochemical, 635/667 nm fluorescence (AID 1095).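 Note: score merges 667 nm feature fluorescence with signal to noise over triplicate slides.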 To be noted: 635 nm fluorescence, higher = more signal.
For test [9], the target named is Neurogenic locus notch homolog protein 3 (Homo sapiens) (UniProt Q9UM47). The test can be described thus: NOTCH3 binders on small-molecule microarray, primary screen, biochemical, 635/667 nm fluorescence (AID 1096). The conditions noted are these: NOTCH3 binding, 635 nm fluorescence, higher = more signal.
Test [10] in a line: small-molecule microarray binders of probe aEGFR, primary screen, biochemical, biotinylated probe, 635/667 nm fluorescence (AID 1097).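 Note: probe is a biotinylated anti-EGFR antibody binding compounds printed on slides; score combines fluorescence near 667 nm and signal to noise of each spot.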 To be noted: higher = more signal.
Test [11] has as its system Plasmodium falciparum Sir2 (PF13_0152, Sir2A). Put plainly: pfSir2 binders on small-molecule microarrays, primary screen, biochemical, small-molecule microarray, 635 nm fluorescence (AID 1098).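 Note: score merges spot fluorescence intensity with its signal-to-noise ratio.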 The conditions noted are these: small-molecule microarray binding, fluorescence 635 nm; higher = more signal.
A short description of test [12]: small-molecule microarray binders of probe aDKK1, primary screen, biochemical, biotinylated probe, 635/667 nm fluorescence (AID 1099).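 Note: score merges 667nm spot fluorescence with signal to noise across triplicate slides; reference of the scale not given here.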 The conditions noted are these: higher = more signal.
Test [13] can be described thus: small-molecule microarray binders of probe aCHRDL2, primary screen, biochemical, biotinylated probe, 635/667 nm fluorescence (AID 1100). To be noted: higher = more signal.
Test [14] can be described thus: splicing luciferase reporter signal modulators, primary screen, spliceosome inhibition project, cell-based, HEK293, splice +/- reporter (AID 1101).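 Note: HEK293 cells carrying a splicing-competent luciferase reporter gene; test concentration not given here.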 To be noted: luminescence, 24 h, higher = more signal, called active from +8 up or from −8 down. On the technique in general: A reporter such as luciferase makes a cellular process visible.
Test [15] has as its target Fibroblast growth factor 10 (Homo sapiens) (UniProt O15520). Put plainly: FGF10 binders on small-molecule microarrays, primary screen, biochemical, small-molecule microarray, 635 nm fluorescence (AID 1102). To be noted: FGF10 binding, fluorescence 635 nm, higher = more signal.
Test [16] concerns glycogen synthase kinase-3 (GSK3A per assay name; protocol says GSK3B). The test can be described thus: GSK3 binders on small-molecule microarrays, primary screen, biochemical, small-molecule microarray, 635 nm fluorescence, GSK3A (AID 1103). Note: the record names both GSK3A and GSK3B. The conditions noted are these: small-molecule microarray binding, fluorescence 635 nm; higher = more signal.
Test [17] addresses Epidermal growth factor receptor (Homo sapiens) (UniProt P00533). The test can be described thus: EGFR binders on small-molecule microarrays, primary screen, biochemical, small-molecule microarray, 635 nm fluorescence (AID 1104).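 Note: score merges 667 nm emission intensity with spot signal to noise over triplicate slides.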 The conditions noted are these: EGFR binding, higher = more signal.
For test [18], the target named is Follistatin-related protein 3 (Homo sapiens) (UniProt O95633). Put plainly: FSTL3 binders on small-molecule microarrays, primary screen, biochemical, small-molecule microarray, 635 nm fluorescence (AID 1105).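 Note: score merges emission near 667 nm and signal to noise per printed spot across three slides.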 The conditions noted are these: FSTL3 binding, higher = more signal.
Test [19] addresses Dickkopf-related protein 1 (Homo sapiens) (UniProt O94907). The test can be described thus: DKK1 binders on small-molecule microarrays, primary screen, biochemical, small-molecule microarray, 635 nm fluorescence scan (AID 1106).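 Note: score merges emission near 667 nm with signal to noise over three replicate slides.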 To be noted: DKK1 binding, higher = more signal.
For test [20], the system named is Inhibin beta A chain (activin A). The test can be described thus: INHBA (activin A) binders on microarrays, primary screen, biochemical, small-molecule microarray, 635 nm fluorescence scan (AID 1107).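 Note: mouse activin A protein probed at 4.33 µg/mL on printed slides; score merges bound-protein fluorescence near 667 nm with spot signal-to-noise.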 To be noted: small-molecule microarray binding, higher = more signal.

Dickkopf-related protein 1 (Homo sapiens), sequence (O94907 whole entry, looked up): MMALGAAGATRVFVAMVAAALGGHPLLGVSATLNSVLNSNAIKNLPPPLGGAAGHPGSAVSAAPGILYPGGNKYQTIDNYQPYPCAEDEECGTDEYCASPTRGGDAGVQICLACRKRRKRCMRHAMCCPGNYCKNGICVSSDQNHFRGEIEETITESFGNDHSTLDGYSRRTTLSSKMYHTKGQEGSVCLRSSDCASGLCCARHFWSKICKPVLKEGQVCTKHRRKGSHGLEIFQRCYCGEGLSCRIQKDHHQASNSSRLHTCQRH
Epidermal growth factor receptor (Homo sapiens), sequence (P00533 whole entry, looked up): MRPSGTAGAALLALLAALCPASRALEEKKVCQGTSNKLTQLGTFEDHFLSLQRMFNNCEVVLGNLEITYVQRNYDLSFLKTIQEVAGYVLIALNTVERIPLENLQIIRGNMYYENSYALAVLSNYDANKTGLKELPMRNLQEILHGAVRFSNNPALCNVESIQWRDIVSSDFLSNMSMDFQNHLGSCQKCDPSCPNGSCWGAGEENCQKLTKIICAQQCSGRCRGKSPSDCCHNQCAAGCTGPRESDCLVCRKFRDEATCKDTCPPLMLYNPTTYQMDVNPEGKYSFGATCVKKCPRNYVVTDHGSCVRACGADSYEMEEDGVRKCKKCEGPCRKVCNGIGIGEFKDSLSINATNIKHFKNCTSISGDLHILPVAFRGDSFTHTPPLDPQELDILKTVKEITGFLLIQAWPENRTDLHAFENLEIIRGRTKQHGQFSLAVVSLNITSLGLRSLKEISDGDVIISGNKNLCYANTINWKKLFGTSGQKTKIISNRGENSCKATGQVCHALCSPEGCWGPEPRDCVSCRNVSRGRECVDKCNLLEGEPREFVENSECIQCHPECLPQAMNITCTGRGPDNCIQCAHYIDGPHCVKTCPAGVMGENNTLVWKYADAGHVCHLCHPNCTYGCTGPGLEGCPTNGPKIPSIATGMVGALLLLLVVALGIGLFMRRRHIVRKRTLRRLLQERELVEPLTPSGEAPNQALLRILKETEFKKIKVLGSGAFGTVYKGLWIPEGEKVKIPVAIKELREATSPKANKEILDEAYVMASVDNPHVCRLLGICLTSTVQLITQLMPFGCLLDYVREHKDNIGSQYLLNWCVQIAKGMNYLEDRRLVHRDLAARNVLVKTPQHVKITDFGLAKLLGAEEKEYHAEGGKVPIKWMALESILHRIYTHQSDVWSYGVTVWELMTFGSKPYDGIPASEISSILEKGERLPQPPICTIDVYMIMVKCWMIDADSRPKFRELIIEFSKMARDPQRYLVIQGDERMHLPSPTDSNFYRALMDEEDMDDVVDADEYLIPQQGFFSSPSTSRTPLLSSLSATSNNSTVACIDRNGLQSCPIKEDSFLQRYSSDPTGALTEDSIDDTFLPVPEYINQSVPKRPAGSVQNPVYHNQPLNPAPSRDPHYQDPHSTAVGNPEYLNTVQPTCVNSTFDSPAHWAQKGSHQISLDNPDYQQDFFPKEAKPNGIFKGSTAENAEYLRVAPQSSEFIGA
Fibroblast growth factor 10 (Homo sapiens), sequence (O15520 whole entry, looked up): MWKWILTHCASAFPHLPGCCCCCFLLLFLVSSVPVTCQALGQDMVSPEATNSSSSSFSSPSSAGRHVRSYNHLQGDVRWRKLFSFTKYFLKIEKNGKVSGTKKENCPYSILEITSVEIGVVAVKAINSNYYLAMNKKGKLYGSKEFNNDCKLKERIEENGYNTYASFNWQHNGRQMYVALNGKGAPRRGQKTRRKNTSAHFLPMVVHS
Follistatin-related protein 3 (Homo sapiens), sequence (O95633 whole entry, looked up): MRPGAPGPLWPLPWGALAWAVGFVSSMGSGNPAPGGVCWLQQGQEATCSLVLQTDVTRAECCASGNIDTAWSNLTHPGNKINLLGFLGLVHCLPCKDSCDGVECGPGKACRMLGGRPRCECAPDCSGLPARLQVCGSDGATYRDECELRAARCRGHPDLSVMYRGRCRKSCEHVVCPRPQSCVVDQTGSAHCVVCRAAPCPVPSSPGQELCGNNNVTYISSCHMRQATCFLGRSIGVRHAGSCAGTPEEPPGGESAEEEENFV
Torsin-1A-interacting protein 2 (Homo sapiens), sequence (Q8NFQ8 whole entry, looked up): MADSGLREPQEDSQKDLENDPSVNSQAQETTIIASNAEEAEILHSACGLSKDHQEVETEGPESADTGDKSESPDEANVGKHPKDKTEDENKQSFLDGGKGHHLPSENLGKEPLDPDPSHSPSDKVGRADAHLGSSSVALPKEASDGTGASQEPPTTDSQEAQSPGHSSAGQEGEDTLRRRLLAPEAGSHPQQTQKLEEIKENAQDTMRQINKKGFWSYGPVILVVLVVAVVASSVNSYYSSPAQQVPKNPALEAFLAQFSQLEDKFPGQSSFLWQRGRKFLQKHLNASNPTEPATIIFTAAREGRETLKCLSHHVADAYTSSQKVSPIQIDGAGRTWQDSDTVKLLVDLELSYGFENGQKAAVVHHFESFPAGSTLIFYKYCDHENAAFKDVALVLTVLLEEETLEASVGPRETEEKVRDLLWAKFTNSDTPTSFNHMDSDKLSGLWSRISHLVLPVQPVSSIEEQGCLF
Neurogenic locus notch homolog protein 3 (Homo sapiens), sequence (Q9UM47 whole entry, looked up): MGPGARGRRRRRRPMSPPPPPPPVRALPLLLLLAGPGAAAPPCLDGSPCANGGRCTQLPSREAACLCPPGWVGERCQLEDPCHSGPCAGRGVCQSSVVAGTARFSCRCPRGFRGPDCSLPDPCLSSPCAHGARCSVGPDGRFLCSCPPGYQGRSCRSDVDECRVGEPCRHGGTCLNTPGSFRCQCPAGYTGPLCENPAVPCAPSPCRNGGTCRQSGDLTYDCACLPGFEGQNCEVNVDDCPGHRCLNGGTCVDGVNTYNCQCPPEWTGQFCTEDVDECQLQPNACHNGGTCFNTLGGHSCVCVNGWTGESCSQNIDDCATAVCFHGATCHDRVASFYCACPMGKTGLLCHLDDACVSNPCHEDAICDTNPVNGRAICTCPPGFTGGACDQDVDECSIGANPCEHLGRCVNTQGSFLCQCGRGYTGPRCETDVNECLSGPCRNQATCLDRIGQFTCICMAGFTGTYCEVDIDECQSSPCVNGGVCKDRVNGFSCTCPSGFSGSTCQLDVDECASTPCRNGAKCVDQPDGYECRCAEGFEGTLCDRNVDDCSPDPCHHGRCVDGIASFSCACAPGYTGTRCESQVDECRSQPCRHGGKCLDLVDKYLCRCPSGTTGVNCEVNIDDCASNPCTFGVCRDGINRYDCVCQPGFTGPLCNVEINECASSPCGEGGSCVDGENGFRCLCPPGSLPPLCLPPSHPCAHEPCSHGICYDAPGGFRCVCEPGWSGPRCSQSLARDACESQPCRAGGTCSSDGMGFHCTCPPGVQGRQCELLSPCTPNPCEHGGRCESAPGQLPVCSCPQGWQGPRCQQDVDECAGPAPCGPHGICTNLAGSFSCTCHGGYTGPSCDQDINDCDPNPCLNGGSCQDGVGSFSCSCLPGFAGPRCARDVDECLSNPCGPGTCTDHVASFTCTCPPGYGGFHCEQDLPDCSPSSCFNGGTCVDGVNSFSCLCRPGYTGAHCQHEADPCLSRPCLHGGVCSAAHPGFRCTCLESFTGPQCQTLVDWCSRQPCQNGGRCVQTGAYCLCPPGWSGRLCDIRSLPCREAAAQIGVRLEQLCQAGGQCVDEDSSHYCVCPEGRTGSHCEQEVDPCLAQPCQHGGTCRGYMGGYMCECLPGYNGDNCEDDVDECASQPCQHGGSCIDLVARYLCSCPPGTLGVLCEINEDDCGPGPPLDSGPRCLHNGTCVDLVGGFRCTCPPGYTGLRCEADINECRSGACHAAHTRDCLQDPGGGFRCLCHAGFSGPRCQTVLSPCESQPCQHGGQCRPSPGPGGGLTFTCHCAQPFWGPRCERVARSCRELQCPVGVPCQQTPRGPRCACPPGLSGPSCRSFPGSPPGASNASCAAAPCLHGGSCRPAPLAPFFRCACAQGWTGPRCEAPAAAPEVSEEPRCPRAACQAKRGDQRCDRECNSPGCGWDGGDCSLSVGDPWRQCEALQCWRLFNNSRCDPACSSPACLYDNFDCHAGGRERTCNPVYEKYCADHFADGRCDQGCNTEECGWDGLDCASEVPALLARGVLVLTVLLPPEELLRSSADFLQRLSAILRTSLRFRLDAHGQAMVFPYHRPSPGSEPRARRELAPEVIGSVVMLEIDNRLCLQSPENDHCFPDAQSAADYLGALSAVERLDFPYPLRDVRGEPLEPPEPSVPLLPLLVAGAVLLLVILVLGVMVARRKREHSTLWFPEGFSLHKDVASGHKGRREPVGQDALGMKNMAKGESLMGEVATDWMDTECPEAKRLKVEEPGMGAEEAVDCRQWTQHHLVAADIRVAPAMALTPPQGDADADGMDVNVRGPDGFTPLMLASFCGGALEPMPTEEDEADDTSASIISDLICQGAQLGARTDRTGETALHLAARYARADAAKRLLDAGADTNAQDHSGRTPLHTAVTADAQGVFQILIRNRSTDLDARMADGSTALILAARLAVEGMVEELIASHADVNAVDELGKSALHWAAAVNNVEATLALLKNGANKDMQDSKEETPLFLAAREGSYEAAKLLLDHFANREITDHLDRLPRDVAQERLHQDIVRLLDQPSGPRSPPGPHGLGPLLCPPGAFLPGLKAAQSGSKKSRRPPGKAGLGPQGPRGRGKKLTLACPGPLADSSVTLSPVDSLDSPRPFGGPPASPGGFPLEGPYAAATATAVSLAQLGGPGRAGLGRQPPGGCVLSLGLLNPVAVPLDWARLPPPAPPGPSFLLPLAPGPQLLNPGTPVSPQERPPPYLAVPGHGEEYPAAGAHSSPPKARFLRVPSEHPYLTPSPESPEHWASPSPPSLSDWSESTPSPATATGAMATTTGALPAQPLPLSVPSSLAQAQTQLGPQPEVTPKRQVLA

As for `O=C1C=C(c2ccccc2)C(=O)c2ccc([C@H]3Oc4ccccc4S(=O)(=O)N4CCC[C@@H]34)cc21`, the composite z-score in [1] is -0.208; in test [5], -1.27; in [7], -0.18; in test [8] it was -0.144; in test [9] it was -0.272; in [10] it was -0.119. For the same molecule, the composite z-score in test [11] was -0.186; in [12], -0.39; in test [13] it was -0.6; in test [15], -0.101; in test [16], -0.191; in [17], 0.496. Also, the composite z-score in [18] was -0.266; in [19], 0.714; in test [20], 1.04. The z-score in test [2] is -0.818 (inactive); in test [3] it was -14.9 (active); in test [4], 0.696 (inactive); in test [6], 1.66 (inactive); in test [14], 0.781 (inactive).
Consider `CCOC(=O)C[C@H]1[C@H](OC(=O)c2cc3ccccc3oc2=O)[C@@H](NC(=O)Cc2ccc(OC)cc2)c2cc(OCCCO)ccc2N1C(=O)c1ccc2ccccc2n1`, for which the composite z-score is 0.268 in [1]; 0.773 in test [5]; -0.11 in test [7]; 0.68 in test [8]; 1.15 in [9]; -0.0241 in test [10]. The composite z-score was 0.195 in [11]; 0.0588 in test [12]; -0.335 in test [13]; 1.28 in [15]; 0.372 in [16]; 0.409 in test [17]. Also, the values for the composite z-score in test [18], in [19] and in test [20] were 0.889, 0.578 and 0.155, respectively. The z-score in test [2] is -0.724 (inactive); in test [3], -0.138 (inactive); in test [4] it was -0.0607 (inactive); in [6], 1.31 (inactive); in [14] it was 0.126 (inactive).
As for `Cc1cc(C)c(C(O)C2C=CC3C(=O)NC(=O)C3N2Nc2ccc(Cl)cc2Cl)c(C)c1` (stereo not given), the composite z-score in test [1] was 1.2; in test [5], 3.42; in test [7], 0.114; in [8] it was 0.364; in [9] it was 0.874; in test [10], -0.0581. Further, the composite z-score stood at 0.651 in test [11]; 0.639 in test [12]; 1.2 in test [13]; 0.871 in test [15]; 0.753 in test [16]; 0.253 in test [17]. Moreover, the composite z-score was 0.95 in [18], -0.0057 in test [19] and 1.31 in [20]. The z-score in [2] is -1.67 (inactive); in [3], -3.28 (inactive); in test [4], 2.14 (inactive); in test [6], -2.14 (inactive); in test [14], 0.465 (inactive).
`[N-]=[N+]=Nc1ccccc1[C@H]1OC(c2ccc(OCCCO)cc2)=N[C@@]1(CCS(=O)(=O)c1ccccc1)C(=O)NCCN1CCOCC1`: the composite z-score stood at 1.55 in test [1]; 3.3 in test [5]; 0.414 in test [7]; 0.55 in test [8]; 0.839 in test [9]; 0.154 in test [10]. Further, the composite z-score in [11] was 1.35; in [12], -0.135; in test [13] it was 0.775; in test [15], 1.41; in [16] it was 1.21; in test [17], 0.131. The composite z-score in test [18] was 1.19; in test [19], 0.248; in [20], 0.903. Further, the z-score in [2] was 0.299 (inactive); in test [3], 1.13 (inactive); in [4] it was 0.683 (inactive); in [6], 0.17 (inactive); in test [14], -0.0945 (inactive).
Consider `CO[C@]12C=C(Br)[C@@H](C[C@@H]1c1cccc(C)c1)[C@@]1(CO1)C2=O`, for which the composite z-score is 0.435 in [1]; 0.469 in [5]; -0.145 in [7]; 0.569 in [8]; 0.537 in test [9]; -0.115 in test [10]. Moreover, the composite z-score in test [11] is 1.53; in test [12], -0.306; in test [13] it was -0.284; in test [15], 0.0635; in test [16], -0.207; in [17] it was -0.14. Moreover, the composite z-score in [18] was 0.261; in [19], 0.0254; in test [20], 0.521. For the same molecule, the z-score in [2] was -0.354 (inactive); in test [3], -5.17 (inactive); in [4], -1.67 (inactive); in test [6] it was -0.0461 (inactive); in test [14], -0.258 (inactive).
As for `CN(C)CCCCNC(=O)[C@@H]1C[C@@H]2C(=O)N[C@@H](Cc3ccccc3)C(=O)N2[C@@H]1c1cccc(OCCO)c1`, the composite z-score in test [1] was 1.55; in test [5], 1.5; in test [7], -0.125; in [8], 1.45; in test [9] it was 1.06; in test [10], -0.131. In addition, the composite z-score in test [11] amounted to 0.769; in test [12], 0.0115; in [13], 0.393; in [15], 0.407; in test [16], 0.727; in [17] it was 0.404. Besides, the values for the composite z-score in test [18], in test [19] and in test [20] were 1.26, 1.28 and 0.0765, respectively. For the same molecule, the z-score is -5.59 (inactive) in test [2]; -1.63 (inactive) in [3]; -1.09 (inactive) in test [4]; 2.67 (inactive) in test [6]; -1.88 (inactive) in test [14].
With `CN(C)C(=O)[C@@]1(CCS(=O)(=O)c2ccccc2)N=C(c2ccc(OCCCO)cc2)O[C@H]1c1ccccc1`, the composite z-score in test [1] is 1.07; in test [5] it was 3.51; in [7] it was 0.0932; in test [8] it was -0.135; in test [9] it was 1.08; in test [10] it was -0.0215. Moreover, the composite z-score in test [11] was 1.32; in test [12] it was 0.415; in [13], 0.854; in [15], 0.961; in test [16] it was 1.29; in test [17], -0.806. The composite z-score in [18] was 0.455; in test [19], -0.94; in test [20] it was 0.54. Further, the z-score in test [2] was -0.308 (inactive); in [3], -0.255 (inactive); in test [4] it was 0.117 (inactive); in test [6], -0.16 (inactive); in [14], 2.27 (inactive).
`CCCC[C@@H]1C[C@H]1[C@@H](NC(=O)c1cccs1)c1ccc(C(F)(F)F)cc1`: the composite z-score in test [1] is 0.183; in test [5], -0.683; in test [7], -0.0009; in test [8], -0.345; in test [9], -0.182; in [10], -0.168. Further, the composite z-score was 0.0819 in [11]; 0.0202 in test [12]; 0.549 in test [13]; -0.609 in test [15]; -0.776 in test [16]; -0.507 in test [17]. Moreover, the composite z-score in test [18] was -0.152; in test [19], -0.0222; in [20] it was 1.09. Besides, the z-score in test [2] is 1.19 (inactive); in test [3] it was 1.01 (inactive); in test [4] it was -0.0454 (inactive); in [6], -1.72 (inactive); in [14], 0.101 (inactive).
As to `C=C(/C(=C/C[C@H](OC(=O)c1ccncc1)c1ccc(CO)o1)c1cc(C(=O)OC)ccc1OC)C(C)C`, the composite z-score in [1] was 1.44; in test [5], 1.6; in test [7], -0.116; in test [8] it was 0.424; in test [9] it was 1.02; in test [10], -0.0902. In addition, the composite z-score in test [11] was 0.805; in test [12], -0.0125; in test [13], -0.0735; in test [15], 0.909; in [16] it was 0.851; in [17], 0.0286. In addition, the composite z-score worked out at 0.752 in [18], 0.667 in [19] and 1.04 in test [20]. The z-score is -0.0096 (inactive) in test [2]; -0.515 (inactive) in test [3]; -0.38 (inactive) in [4]; 0.425 (inactive) in [6]; 0.174 (inactive) in [14].
